Test [1] is described as follows: NCI Yeast Anticancer Drug Screen. Data for the rad50 strain (AID 155).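 Note: 0% = growth of vehicle-only cultures of the same strain.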 To be noted: S. cerevisiae rad50 strain growth inhibition; at 50.0 µM; active compounds read high. A digest of the protocol:
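Growth of the mutant yeast was measured after compound exposure and referenced to vehicle-treated cultures.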

Test [2] can be described thus: NCI Yeast Anticancer Drug Screen. Data for the mec2-1 strain (AID 157). To be noted: S. cerevisiae mec2-1 strain, at 50.0 µM, active compounds read high. Put shortly: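 Test agents were screened against the mec2-1 yeast strain, with defined DNA repair or cell cycle alteration. Growth was scored as inhibition against vehicle-only controls.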
Test [3] can be described thus: NCI Yeast Anticancer Drug Screen. Data for the sgs1 mgt1 strain (AID 161).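 Note: 0% = growth of cultures given vehicle only.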 The settings on record: S. cerevisiae sgs1 mgt1 strain, at 50.0 µM, active compounds read high. Put shortly: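 Test agents were incubated with a DNA-repair-mutant yeast strain. Growth was then read and compared against vehicle-treated controls.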
The nature of test [4]: NCI Yeast Anticancer Drug Screen. Data for the cln2 rad14 strain (AID 165).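 Note: 0% = growth equal to vehicle treated cultures.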 To be noted: S. cerevisiae cln2 rad14 strain, at 50.0 µM, active compounds read high. Put shortly: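 Growth of compound-exposed yeast (cln2 rad14 genotype) measured and expressed as inhibition relative to vehicle.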
A short description of test [5]: NCI Yeast Anticancer Drug Screen. Data for the bub3 strain (AID 167). The settings on record: S. cerevisiae bub3 mutant strain, at 50.0 µM, active compounds read high. A digest of the protocol: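 Whole-cell yeast assay. The mutant strain was incubated with compounds, and growth inhibition was determined by comparison with vehicle-treated cells.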
Test [6] in a line: NCI Yeast Anticancer Drug Screen. Data for the mlh1 rad18 strain (AID 175). To be noted: S. cerevisiae mlh1 rad18 strain growth inhibition; at 50.0 µM; active compounds read high. A digest of the protocol:
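In this whole-cell yeast screen, a strain with altered DNA damage repair is challenged with compound, and its growth is measured against matched vehicle-treated controls.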

Compounds without any hit were thinned out: in the full panel of roughly 79,000, 15% have a hit. Values without a mark were called inactive. The source made the active and inactive calls. Cut-off read from the data, not from the text of the source: active = growth inhibition above about 70%; inactive = the rest.

For the compound `Oc1ccc(C(c2cc3c(cc2O)OCO3)N2CCNCC2)cc1` (stereo unspecified), the growth inhibition in test [1] is 21.8%; in test [2], 25.7%; in test [3], 25.9%; in test [4], -22.2%; in test [5], 18.5%; in test [6], 31.7%.

`CC(=O)CC(C)=O.CC(=O)CC(C)=O.CC(=O)CC(C)=O.[La]`: the growth inhibition is 27.8% in test [1]; 1.35% in test [2]; 12.2% in test [3]; 19.1% in test [4]; -4.6% in test [5]; 1.15% in test [6].

For the compound `O=C(NCC(O)CO)c1ccc(N(CCCl)CCCl)c([N+](=O)[O-])c1[N+](=O)[O-]` (stereo unspecified), the growth inhibition in test [1] was 17.1%; in test [2] it was 4.7%; in test [3], 16.3%; in test [4], 8.1%; in test [5], 12.7%; in test [6], 17.1%.

Turning to `CCC(O)C[As](=O)(O)c1ccccc1OC` (stereo unspecified), the growth inhibition in test [1] was 5.75%; in test [2], 20.2%; in test [3], 2%; in test [4] it was -1.6%; in test [5] it was 18.1%; in test [6], -1.65%.

`COc1ccccc1[As](=O)(O)c1ccccc1`: the growth inhibition is -6.45% in test [1]; -0.85% in test [2]; -1.45% in test [3]; -47.6% in test [4]; -11% in test [5]; 5.25% in test [6].

Take `N.N.N.N.O=N[O-].O=N[O-].[Cl-].[Co+3]`: the growth inhibition in test [1] was 4.25%; in test [2], 16.1%; in test [3] it was 2.55%; in test [4] it was 36.1%; in test [5], 7.25%; in test [6], 0.2%.

On to `CC(C)C(O)(C(=O)OCC1=CCN2CCC(O)C12)C(C)O` (stereo unspecified), for which the growth inhibition in test [1] is 2.55%; in test [2], 0.1%; in test [3], 25.1%; in test [4] it was 9.55%; in test [5] it was 12.6%; in test [6], 8.5%.

For `Cc1nc2ccc(Br)cc2c(=O)n1-c1nnc(C(C)(C)C)s1`, the growth inhibition is -10.9% in test [1]; -40.4% in test [2]; -23.2% in test [3]; -5.75% in test [4]; -20.6% in test [5]; -12.2% in test [6].

For `Oc1c(Cl)cc(Cl)cc1C1N(Cc2ccc(N(CCCl)CCCl)cc2Cl)CCCN1Cc1ccc(N(CCCl)CCCl)cc1Cl`, the growth inhibition was -0.6% in test [1]; 15.6% in test [2]; 18.6% in test [3]; -6% in test [4]; -4% in test [5]; 18% in test [6].

Regarding `[Cl][Hg][c]1ccccc1N=Nc1ccccc1`, the growth inhibition was 91.7% (active) in test [1]; 98.5% (active) in test [2]; 94.4% (active) in test [3]; 97% (active) in test [4]; 98% (active) in test [5]; 94.5% (active) in test [6].

On to `C[CH2][Sn](/[CH]=C\CO)([CH2]C)[CH2]C`, for which the growth inhibition in test [1] is 63%; in test [2], 77.8% (active); in test [3], 85.2% (active); in test [4], 43.8%; in test [5], 93.6% (active); in test [6], 94.6% (active).

On to `CC1N=C(c2ccccc2)C2(c3ccccc3)C(C)N12` (stereo unspecified), for which the growth inhibition in test [1] is -7%; in test [2], 6.8%; in test [3], -7.7%; in test [4], -29.2%; in test [5], -10.3%; in test [6] it was 5.85%.

As for `CC1(C)N=C(N)N=C(N)N1c1cccc(CCCCc2ccc(S(=O)(=O)F)c(Cl)c2)c1`, the growth inhibition was 99.5% (active) in test [1]; 99.7% (active) in test [2]; 99.5% (active) in test [3]; 99.4% (active) in test [4]; 99.3% (active) in test [5]; 99.7% (active) in test [6].

In the case of `CCCCC(CC)CC1C(=O)NC(=S)NC1=O` (stereo unspecified), the growth inhibition in test [1] was -3.7%; in test [2] it was 5.55%; in test [3], -17.8%; in test [4], -37.1%; in test [5], -0.05%; in test [6], 6.35%.

As for `CCC1(CCSC#N)C(=O)NC(=O)NC1=O`, the growth inhibition in test [1] is -7.55%; in test [2], -8.6%; in test [3], 11.2%; in test [4], -14.9%; in test [5] it was -3.3%; in test [6], 3.85%.

As to `CCC1(CC)C(=O)NC(=O)[N]([Sn]([CH3])([CH3])[N]2C(=O)NC(=O)C(CC)(CC)C2=O)C1=O`, the growth inhibition in test [1] is -17.3%; in test [2], -3.7%; in test [3] it was 7.05%; in test [4], -19.4%; in test [5], -1.3%; in test [6], -26.1%.

On to `CC1CC(C)OP(Oc2ccccc2)O1` (stereo unspecified), for which the growth inhibition in test [1] was -24.6%; in test [2], 4.05%; in test [3], -21.8%; in test [4], -15.7%; in test [5], -7.15%; in test [6], -10.5%.

On to `O=S(=O)(F)c1cccc(Cl)c1C[P+](c1ccccc1)(c1ccccc1)c1ccccc1`, for which the growth inhibition in test [1] was 25.5%; in test [2], 3%; in test [3], 13.7%; in test [4] it was 12.7%; in test [5], 25.5%; in test [6] it was 41.4%.

In the case of `Cc1cc2oc(=O)c3c(c2c(O)c1CN1CCOCC1)CCCC3`, the growth inhibition is 34.1% in test [1]; 14.4% in test [2]; 16.5% in test [3]; 15.6% in test [4]; 18.1% in test [5]; 15.8% in test [6].

As for `CC(C)C(C)(O)C#N` (stereo unspecified), the growth inhibition in test [1] is 2.2%; in test [2] it was -2.1%; in test [3], 2.6%; in test [4], -23.4%; in test [5] it was 2.9%; in test [6], 17.9%.

Turning to `CCC[N+]12C(O)C(CC)C3CC1C1N(C)c4ccc(Br)cc4C14CC2C3C4O` (stereo unspecified), the growth inhibition in test [1] was 27.9%; in test [2], 8.3%; in test [3], 4.35%; in test [4] it was -12.3%; in test [5], 6.85%; in test [6], 20.9%.

(Values after PubChem BioAssay (NCI).)
